# Measurements from PubChem BioAssay (NCATS).
# Values joined by “and” are separate entries in the source; they are usually repeats but may differ in a detail not shown here. Equal entries are not always repeated. Records with an inconclusive call do not appear. Active and inactive are the calls of the source. Calls come from the whole dose curve; as a rule, active = well fitted cell-killing curve with a large enough effect; inconclusive = small, poorly fitted or top-dose-only effect; inactive = flat fitted curve, though single readings scatter.
# Experiment: Cell Viability - NIH 3T3 (AID 541); note: nearly all actives have a fitted effect of over 25% in size;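 for activity change, negative = cytotoxicity: plate controls were DMSO alone for no effect and tamoxifen positive control for full effect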
# Conditions: NIH 3T3 cell viability, qHTS; activity change, negative = cytotoxicity: at 92.2 µM (top of the series)
# From the text: NIH Chemical Genomics Center [NCGC]
# NIH Molecular Libraries Screening Centers Network [MLSCN]
# National Institutes of Environmental Health Sciences [NIEHS]
# National Toxicology Program [NTP]
# We have developed a 1536-well cell-based assay for quantitative high throughput screening (qHTS) against a number of cell lines to determine in vitro cytotoxicity of small molecules. This particular assay uses the NIH 3T3 fibroblast cell line which is established from NIH Swiss mouse embryo.
# NCGC Assay Protocol Summary:
# The CellTiter-Glo luminescent cell viability assay (Promega) is a homogeneous method to measure the number of viable cells in culture. The end point readout of this assay is based on quantitation of intracellular ATP, an indicator of metabolic activity, using the luciferase reaction. Luciferase catalyzes the oxidation of beetle Luciferin to oxyluciferin and light in the presence of ATP. The luminescent signal is proportional to amount of ATP present.
# Using the CellTiter-Glo luminescent cell viability assay, the amount of cellular ATP was measured in the NIH 3T3 cell line with complete culture medium following compound treatment for 40 hours. The assay was performed in opaque white Kalypsys 1536-well plates. In the screen, tamoxifen and doxorubicin were used as positive controls. Library compounds were measured for their ability to cause acute toxicity in the cell line, as reflected by a decrease in intracellular ATP levels, in a concentration-dependent manner. […] AC50 values were determined from concentration-response data modeled with the standard Hill equation.
# qHTS protocol for CellTiter Glo NIH 3T3 cellular assay
# [Step] [Parameter] [Value] [Description]
# 1. Reagent; 5 uL; 1000 NIH 3T3 cells/well
# 2. Time; 5 hr; 37 °C incubation
# 4. Controls; 23 nL; Tamoxifen 0.34 uM to 100 uM & Doxorubicin 0.02 nM to 100 uM
# 5. Time; 40 hr; 37 °C incubation
# 6. Reagent; 5 uL; CellTiter Glo reagent
# 7. Time; 20 min; Room Temperature
# 8. Detection; Luminescence; Viewlux plate reader
# Keywords: cell viability, cytotoxicity, NIH 3T3 cell line, luminescence, NTPHTS, NTPHTS_NCGC, NIEHS, EPA, DSSTox, MLSMR, MLSCN, NIH Roadmap, qHTS, NCGC
# Potency is the fitted concentration of half-maximal effect.
SMILES,Potency,"activity change, negative = cytotoxicity"
CN(C)c1ccc(N=O)cc1,12.6 µM (active),
N#CSCSC#N,10 µM (active),
Clc1ccc(C(c2ccc(Cl)cc2)C(Cl)Cl)cc1,inactive,
OC(c1ccc(Cl)cc1)(c1ccc(Cl)cc1)C(Cl)(Cl)Cl,inactive,
[Cd+2].[Cl-].[Cl-],,-132% (active)
Oc1c(Br)c(Br)c(Br)c(Br)c1Br,inactive,
CC(=O)[O-].CC(=O)[O-].O.O.[Cd+2],,-127% (active)
O=C(O)C1C(C(=O)O)C2(Cl)C(Cl)=C(Cl)C1(Cl)C2(Cl)Cl (configuration not stated),inactive,
C(=NC1CCCCC1)=NC1CCCCC1,1 µM (active),
c1ccc2cc3c(cc2c1)-c1cccc2cccc-3c12,inactive,
FC(F)(F)c1ccc(Cl)cc1,inactive,
CC(C)CC(C)Nc1ccc(Nc2ccccc2)cc1 (configuration not stated),,-113% (active)
ClC1=C(Cl)C2(Cl)C3C(Cl)C(Cl)CC3C1(Cl)C2(Cl)Cl (configuration not stated),inactive,
O=C1C2(Cl)C3(Cl)C4(Cl)C(Cl)(Cl)C5(Cl)C3(Cl)C1(Cl)C5(Cl)C24Cl (configuration not stated),,-136% (active) and -122% (active)
O=[N+]([O-])c1cc(C(F)(F)F)cc([N+](=O)[O-])c1Cl,,-150% (active)
C[C@@H]1CC[C@@]2(OC1)O[C@H]1[C@@H](O)[C@H]3[C@@H]4CC[C@H]5C[C@@H](O[C@@H]6O[C@H](CO)[C@H](O[C@@H]7O[C@H](CO)[C@@H](O)[C@H](O[C@@H]8OC[C@@H](O)[C@H](O)[C@H]8O)[C@H]7O[C@@H]7O[C@H](CO)[C@@H](O)[C@H](O[C@@H]8O[C@H](CO)[C@@H](O)[C@H](O)[C@H]8O)[C@H]7O)[C@H](O)[C@H]6O)[C@H](O)C[C@]5(C)[C@H]4CC[C@]3(C)[C@H]1[C@@H]2C,31.6 µM (active),
O=[N+]([O-])C(Br)Br,31.6 µM (active),
C#CCO,inactive,
CCCCCCCCn1sccc1=O,12.6 µM (active),
[CH3][Hg][Cl],0.0316 µM (active),
N#CC(Cl)Cl,inactive,
O=C(CCl)c1ccccc1,15.8 µM (active),
